Screening data deposited in PubChem by National Center for Advancing Translational Sciences (NCATS).
HT1080-NT tox: qHTS for induction of synthetic lethality in tumor cells producing 2HG: qHTS for the HT-1080-NT fibrosarcoma cell line | HT-1080-NT fibrosarcoma viability, CellTiter-Glo ATP luminescence, 48 h | Potency, µM (series often up to 46.1 µM), inactives show at the highest dose activity, negative = less viability, most hits filed as cytotoxic | actives 1.6% (n = 360,000);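 further: NT is the 2HG producing partner of a matched IDH1 knockdown line; 0% = DMSO-treated cells and -100% = media-only wells without cells; nearly all actives have a fitted effect of over 55% in size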
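Luminescent CellTiter-Glo readout after 48 hours of compound exposure at 37 degrees C defined viability of HT-1080-NT cells. Activity was normalized to DMSO wells and cell-free media wells; concentration-response curves were fitted and assigned curve classes.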
HT1080 IDH1KD tx: qHTS for induction of synthetic lethality in tumor cells producing 2HG: qHTS for the HT-1080-IDH1KD cell line | HT-1080 IDH1 knockdown viability, ATP luminescence, 48 h | Potency, µM (titrated, usually from 46.1 µM), for the others: at the top dose activity, negative = toxicity, hits mostly cytotoxic | actives 2% (n = 360,000);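 further: 0% = DMSO wells and -100% = cell-free medium wells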
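Using the IDH1-knockdown HT-1080 line run in the same batch and compound series as the NT line, viability after 48 h at 37 °C was determined by CellTiter-Glo luminescence and expressed as % activity.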
KB-V1 MDR tox: qHTS assay for MDR1-selective chemotherapeutics: Primary screen using the drug-selected MDR subline cells KB-V1. KB-V1 MDR cells viability, CellTiter-Glo, 72 h. Potency, µM (top dose mostly 46.1 µM), most hits filed as cytotoxic. actives 3.4% (n = 400,000). AID 1347076, 2019; further: on the % scale 0 is the no-effect control and ±100 the full control effect; nearly all actives have a fitted effect of over 60% in size
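Drug-selected KB-V1 cells, grown in DMEM lacking phenol red with 10% FBS, receive compound titrations; after three days at 37 degrees C, surviving cell ATP is quantified by CellTiter-Glo luminescence and responses normalized and curve-fitted.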
KB-3-1 tox: qHTS assay for MDR1-selective chemotherapeutics: Primary screen using the parental adenocarcinoma cell KB-3-1 | KB-3-1 viability, CellTiter-Glo ATP luminescence, 72 h | Potency, µM (top dose mostly 46.1 µM), hits mostly cytotoxic | actives 1.4% (n = 400,000); further: on the % scale 0 is the no-effect control and ±100 the full control effect; nearly all actives have a fitted effect of over 60% in size
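Here the drug-naive KB-3-1 line serves as comparator for MDR sub-line selectivity; cells received compound titrations, 72 h at 37 °C, then CellTiter-Glo readout.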
MCF10A rerep: A quantitative high throughput screen for small molecules that induce DNA re-replication in MCF 10a normal breast cells | AID 624296, 2012 | MCF 10A DNA re-replication, Hoechst nuclear intensity, 48 h | actives 2.9% (n = 350,000) | Potency, µM (series often up to 46.1 µM), without a hit: at the top dose activity, positive = re-replication, usual class: activators; further: % of control where 0% means no effect; nearly all actives have a fitted effect of over 50% in size
SW480 rerep: A quantitative high throughput screen for small molecules that induce DNA re-replication in SW480 colon adenocarcinoma cells. SW480 DNA re-replication, Hoechst DNA content imaging, 48 h. Potency, µM (highest dose often 46.1 µM), for the others: at the top dose re-replication activation, most hits filed as activators. actives 1.8% (n = 340,000). AID 624297, 2012; further: % of control where 0% means no effect; nearly all actives have a fitted effect of over 55% in size
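DNA re-replication was detected as more nuclei of elevated Hoechst intensity after 48 hr exposure to compound (23 nL pinned per well of 250 cells).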
The depositor's hits bear a star. Compounds with a hit are over-represented: about 7.9% of the library has one in this group of screens. The call rests on the fitted dose curve; in most records, active means well fitted curve in the direction sought with a large enough effect; inconclusive means small, poorly fitted or top-dose-only effect, or another doubt; inactive means no such curve, though single readings can be large; an effect the other way counts as inactive or inconclusive. Potency means the concentration at half of the fitted maximal effect.

How did CCN1/C(=C\C=C2\C(=O)N(c3ccccc3)C(=S)N2C)Sc2ccccc21 do in these assays?
HT1080-NT tox: -3%; HT1080 IDH1KD tx: 19%; KB-V1 MDR tox: inactive; KB-3-1 tox: inactive; MCF10A rerep: -3%; SW480 rerep: 3%

Results for CC(OC(=O)/C=C/c1ccc2ccccc2n1)C(=O)N(C)c1ccccc1 (stereo unspecified) ?
HT1080-NT tox: 9%; HT1080 IDH1KD tx: 13%; KB-V1 MDR tox: inconclusive; KB-3-1 tox: inconclusive; MCF10A rerep: -1%; SW480 rerep: 2%

Results for CCOC(=O)Nc1cccc(Nc2ccccc2)c1 ?
HT1080-NT tox: 1%; HT1080 IDH1KD tx: -15%; KB-V1 MDR tox: inactive; KB-3-1 tox: inactive; MCF10A rerep: 17%; SW480 rerep: 2%

What do the screens show for `Cc1cccc(CN2CCc3c(OCC(=O)N4CCCc5ccccc54)cccc3C2=O)c1`?
HT1080-NT tox: inconclusive; HT1080 IDH1KD tx: inconclusive; KB-V1 MDR tox: inconclusive; KB-3-1 tox: 16µM*; MCF10A rerep: inconclusive; SW480 rerep: 19%

Results for O=C(Nc1nc(-c2cccs2)cs1)c1ccc([N+](=O)[O-])o1 ?
HT1080-NT tox: inconclusive; HT1080 IDH1KD tx: inconclusive; KB-V1 MDR tox: 21µM*; KB-3-1 tox: 6.5µM*; MCF10A rerep: 2.9µM*; SW480 rerep: 7.3µM*

Results for O=C(N/N=C/c1cccs1)c1cccc(S(=O)(=O)Nc2ccc(Cl)cc2)c1 ?
HT1080-NT tox: 12µM*; HT1080 IDH1KD tx: 16µM*; KB-V1 MDR tox: inactive; KB-3-1 tox: inactive; MCF10A rerep: 5%; SW480 rerep: -27%

How did COC(=O)c1c(NC(=O)Cc2cccs2)sc(C(=O)NC2CCCCC2)c1C do in these assays?
HT1080-NT tox: 2%; HT1080 IDH1KD tx: 3%; KB-V1 MDR tox: inactive; KB-3-1 tox: inactive; MCF10A rerep: 4%; SW480 rerep: inconclusive

What do the screens show for `O=C(NCc1ccccc1F)C1CCCN1S(=O)(=O)c1ccc(Cl)cc1` (stereo unspecified)?
HT1080-NT tox: 4%; HT1080 IDH1KD tx: 14%; KB-V1 MDR tox: inactive; KB-3-1 tox: inactive; MCF10A rerep: -1%; SW480 rerep: -10%

Results for Cc1[nH]nc(C(F)(F)F)c1N=NN1CCOCC1 ?
HT1080-NT tox: inconclusive; HT1080 IDH1KD tx: inconclusive; KB-V1 MDR tox: inconclusive; KB-3-1 tox: inconclusive; MCF10A rerep: 3.7µM*; SW480 rerep: inconclusive

What do the screens show for `COc1ccc(-c2cc(-c3c(O)c(OC)c4occc4c3OC)[nH]n2)cc1`?
HT1080-NT tox: inconclusive; HT1080 IDH1KD tx: inconclusive; KB-V1 MDR tox: 13µM*; KB-3-1 tox: inconclusive; MCF10A rerep: inconclusive; SW480 rerep: inconclusive

What do the screens show for `COc1ccc(/C=C/C(=O)NCC(=O)N=Nc2c(O)[nH]c3ccc([N+](=O)[O-])cc23)cc1`?
HT1080-NT tox: 7%; HT1080 IDH1KD tx: 2%; KB-V1 MDR tox: inactive; KB-3-1 tox: inactive; MCF10A rerep: 15%; SW480 rerep: inconclusive

What do the screens show for `O=C(NC1CCCCCC1)C1c2ccccc2C(=O)N1Cc1ccccc1Cl` (stereo unspecified)?
KB-V1 MDR tox: inactive; KB-3-1 tox: inactive

Results for Cc1ccc(-c2nc(N/N=C/c3ccncc3)c3ccccc3n2)cc1 ?
HT1080-NT tox: 11µM*; HT1080 IDH1KD tx: 10µM*; KB-V1 MDR tox: 23µM*; KB-3-1 tox: inconclusive; MCF10A rerep: 3%; SW480 rerep: 4%

How did COc1ccccc1N1CCN(C(=O)c2sc3ncnc(N4CCN(c5ccccn5)CC4)c3c2C)CC1 do in these assays?
HT1080-NT tox: 15µM*; HT1080 IDH1KD tx: 29µM*; KB-V1 MDR tox: 23µM*; KB-3-1 tox: inconclusive; MCF10A rerep: 18µM*; SW480 rerep: 5%

What do the screens show for `COc1cc(OC)c(NS(=O)(=O)c2cc(C(=O)NCCCN3CCOCC3)ccc2C)cc1Cl`?
HT1080-NT tox: -11%; HT1080 IDH1KD tx: -14%; KB-V1 MDR tox: inactive; KB-3-1 tox: inactive

How did COc1ccc(CNC(=O)C2CCN(S(=O)(=O)c3ccc4nc5c(c(C(=O)O)c4c3)CCCC5)CC2)cc1 do in these assays?
HT1080-NT tox: 2%; HT1080 IDH1KD tx: 10%; KB-V1 MDR tox: inactive; KB-3-1 tox: inactive

What do the screens show for `CCCc1nn2c(=O)cc(COC(=O)c3cccs3)nc2s1`?
KB-V1 MDR tox: inactive; KB-3-1 tox: inactive

Results for COc1ccc(NC(=O)C(=O)NCCc2csc3nc(-c4ccccc4C)nn23)cc1 ?
KB-V1 MDR tox: inactive; KB-3-1 tox: inactive

How did O=C(CCN1C(=O)c2ccccc2C1=O)Oc1ccc2ccccc2c1 do in these assays?
HT1080-NT tox: -2%; HT1080 IDH1KD tx: -2%; KB-V1 MDR tox: inactive; KB-3-1 tox: inactive; MCF10A rerep: -1%; SW480 rerep: -2%

How did COc1ccc(N(CC(=O)Nc2cc(C)on2)S(=O)(=O)c2cc(C)ccc2C)cc1 do in these assays?
HT1080-NT tox: inconclusive; HT1080 IDH1KD tx: inconclusive; KB-V1 MDR tox: 5.8µM*; KB-3-1 tox: inconclusive; MCF10A rerep: 23%; SW480 rerep: inconclusive

How did CN(C)/C=C/C(=O)c1ccc(Cl)cc1 do in these assays?
HT1080-NT tox: 0%; HT1080 IDH1KD tx: -24%; KB-V1 MDR tox: inactive; KB-3-1 tox: inactive; MCF10A rerep: 18µM*; SW480 rerep: -1%

Results for Oc1ccccc1-n1c(-c2ccccc2)ccc1-c1ccccc1 ?
HT1080-NT tox: inconclusive; HT1080 IDH1KD tx: inconclusive; KB-V1 MDR tox: inactive; KB-3-1 tox: inactive; MCF10A rerep: 21µM*; SW480 rerep: 14%

Results for Cc1ccc(C(=O)NC(C)C2CC3CCC2C3)cc1 (stereo unspecified) ?
HT1080-NT tox: 3%; HT1080 IDH1KD tx: 4%; KB-V1 MDR tox: inactive; KB-3-1 tox: inactive; MCF10A rerep: inconclusive; SW480 rerep: -11%

Results for Nc1cc2ccncc2c2ccccc12 ?
HT1080-NT tox: -7%; HT1080 IDH1KD tx: 0%; KB-V1 MDR tox: inconclusive; KB-3-1 tox: inactive; MCF10A rerep: 21µM*; SW480 rerep: inconclusive
